Out of some 5,500 compounds screened, about 2,000 (36%) were called active. Not shown: some 18% with an inconclusive outcome. Rule as the data show it: active = normalized growth mostly below about 0.91 (no sharp cut-off); inconclusive = no clear call, values can overlap the other calls; inactive = mostly above about 0.92. Some of the results follow.
Assay: chemical genetic growth profiling, strain panel (AID 1159580);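 also: tested at 20 µM; growth read once vehicle control cultures reached saturation at 30 °C; 1 = growth at the plate median or of vehicle wells; lower values mean less growth of the strain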
Settings: S. cerevisiae deletion strains, growth OD

Measured: normalized growth

CC(C)=CCC/C(C)=C/CC/C(C)=C/CC/C(C)=C/CO
inactive: locus YHR030C, strain SLT2, stronger effect = lower value 1.06 | locus YHR079C, strain IRE1, stronger effect = lower value 1.05 | locus YJL095W, strain BCK1, stronger effect = lower value 1.04 | locus YJR066W, strain TOR1, stronger effect = lower value 0.944 | locus YLR113W, strain HOG1, stronger effect = lower value 0.975 | locus YNL183C, strain NPR1, stronger effect = lower value 0.932 | locus YOR231W, strain MKK1, stronger effect = lower value 0.998 | locus YPL256C, strain CLN2, stronger effect = lower value 1.08

Source: PubChem BioAssay AID1159580 (chemical genetic matrix, 2015)
